Most compounds without a hit are left out; they make up all but 3% or so of the library.
Nrf2 block: Nrf2 qHTS screen for inhibitors; A549 ARE-Fluc reporter, luciferase luminescence, 18-24 h; Potency, µM (highest dose often 46 µM), hits mostly inhibitors; 2.1% of 360,000 active; AID 504444, 2011; note: nearly all actives have a fitted effect of over 60% in size
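Quantitative HTS in A549 cells stably bearing an antioxidant response element-firefly luciferase construct. Inhibition of Nrf2-driven transcription was scored by luminescence after 18-24 h of compound exposure at 37 °C.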
TrxR1 substrate: qHTS Assay for Substrates of Mammalian Selenoprotein Thioredoxin Reductase 1 (TrxR1): qHTS; 0.01% of 390,000 active; Thioredoxin reductase 1, cytoplasmic (Rattus norvegicus), O89049; purified TrxR1 substrate turnover, NADPH consumption readout; AID 588456, 2011; Potency, µM (highest dose often 114 µM); note: nearly all actives have a fitted effect of over 50% in size
Target sequence (O89049 whole entry, looked up): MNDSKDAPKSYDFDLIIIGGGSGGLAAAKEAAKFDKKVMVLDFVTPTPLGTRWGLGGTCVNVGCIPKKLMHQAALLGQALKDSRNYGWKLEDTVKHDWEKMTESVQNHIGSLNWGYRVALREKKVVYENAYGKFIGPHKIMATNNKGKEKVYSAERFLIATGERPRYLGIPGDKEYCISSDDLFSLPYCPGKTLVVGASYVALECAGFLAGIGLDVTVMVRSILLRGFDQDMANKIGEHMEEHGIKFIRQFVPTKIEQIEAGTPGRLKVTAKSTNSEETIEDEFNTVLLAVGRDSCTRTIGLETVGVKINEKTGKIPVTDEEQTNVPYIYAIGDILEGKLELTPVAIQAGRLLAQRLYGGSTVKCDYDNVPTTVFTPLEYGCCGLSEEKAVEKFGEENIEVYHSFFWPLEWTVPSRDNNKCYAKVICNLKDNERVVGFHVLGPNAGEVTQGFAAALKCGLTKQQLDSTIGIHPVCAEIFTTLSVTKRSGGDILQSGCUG
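Rat TrxR1, dispensed at 90 nM, was prereduced with 400 uM NADPH (final) for 5 min at ~22 deg C, then incubated with compound 15 min before 400 uM selenite. A first-read NADPH fluorescence drop versus no-compound background flagged substrates.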
A549 tox: Nrf2 qHTS screen for inhibitors: counterscreen for cytotoxicity | A549 ARE-Fluc cells, CellTiter-Fluor viability, 18-24 h | Potency, µM (top dose mostly 46 µM), most hits filed as inhibitors | 0.16% of 390,000 active | AID 504648, 2011
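A549 ARE-Fluc cells in 5% FBS OPTI-MEM, 5000 cells/well, rested 2 h then exposed to compounds in concentration-response for 18-24 h at 37 °C. Viability by CellTiter-Fluor fluorescence (Ex 405/Em 525) after 30 min; luciferase luminescence (BugLite, 15 min, RT) read afterwards.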
GALK inhibitor: qHTS Assay for Inhibitors of Human Galactokinase (GALK). P51570. Purified GALK, Kinase-Glo residual ATP luminescence. Potency, µM (titrated, usually from 57.5 µM), hits mostly inhibitors. 0.007% of 270,000 active. AID 1868, 2009
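Kinase-Glo Plus luminescence measured ATP left after a 1 h room-temperature reaction. The reaction used 5 nM GALK, 100 uM galactose and 35 uM ATP at pH 8.0 (20 mM HEPES, 5 mM MgCl2, 60 mM NaCl, 1 mM DTT, 0.01% BSA).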
Nrf2 ARE act: qHTS of Nrf2 Activators; AREc32 ARE-luciferase reporter (MCF7-derived line), luminescence, 24 h; Potency, µM (top dose mostly 46.1 µM), hits mostly activators; 0.31% of 410,000 active; AID 624171, 2012; note: nearly all actives have a fitted effect of over 65% in size
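Luminescent ARE reporter assay in AREc32_Fluc cells: overnight plating at 37 deg C, 24 hr compound incubation, Steady-Glo added, 30 min RT before reading.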
TrxR1 inh: qHTS Assay for Inhibitors of Mammalian Selenoprotein Thioredoxin Reductase 1 (TrxR1): qHTS | Potency, µM (top dose mostly 114 µM), actives largely listed as inhibitors | Thioredoxin reductase 1, cytoplasmic (Rattus norvegicus), O89049 | 1% of 390,000 active | recombinant rTrxR1, NADPH fluorescence consumption, selenite substrate; note: nearly all actives have a fitted effect of over 65% in size
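Rat TrxR1 (90 nM in the dispensed reagent) was pre-reduced with 400 uM NADPH for 5 min at room temperature, then incubated with compound for 15 min. After 400 uM selenite was added, NADPH fluorescence (Ex 340/Em 450 nm) was followed for 8 min.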
Of the large screens only hits and unclear results are named; the others gave an inactive call; ! = not confirmed by another sample. Calls come from the whole dose curve; as a rule, active = well fitted curve in the direction sought with a large enough effect; inconclusive = small, poorly fitted or top-dose-only effect, or another doubt; inactive = no such curve, though single readings can be large; an effect the other way counts as inactive or inconclusive.

CN[C@H](CC(C)C)C(=O)N[C@H]1C(=O)N[C@@H](CC(N)=O)C(=O)N[C@@H]2C(=O)N[C@H]3C(=O)N[C@H](C(=O)N[C@H](C(=O)O)c4cc(O)cc(O)c4-c4cc3ccc4O)[C@H](O)c3ccc(c(Cl)c3)Oc3cc2cc(c3O[C@@H]2O[C@H](CO)[C@@H](O)[C@H](O)[C@@H]2O[C@H]2C[C@](C)(N)[C@H](O)[C@H](C)O2)Oc2ccc(cc2Cl)[C@H]1O	none (no result: Nrf2 block, A549 tox, GALK inhibitor, Nrf2 ARE act)
CN1C(=O)NC(c2cccc(O)c2)C(C(=O)c2cccs2)C1(O)C(F)(F)F (stereo unspecified)	Nrf2 block inconclusive, TrxR1 inh 32µM
CC1=C(O)C(=O)C=C2C1=CC=C1C2(C)CCC2(C)C3CC(C)(C(=O)O)CCC3(C)CCC12C (stereo unspecified)	Nrf2 block 18µM, A549 tox inconclusive, TrxR1 inh 20µM (no result: GALK inhibitor)
O=[N+]([O-])c1ccc(N2CC2)c([N+](=O)[O-])c1	none (no result: GALK inhibitor)
C=CC[C@@H](CC/C=C/C=C/CC/C=C\[C@@H]1CSC([C@@H]2C[C@@H]2C)=N1)OC	Nrf2 block inconclusive, Nrf2 ARE act inconclusive, TrxR1 inh 50µM (no result: GALK inhibitor)
N=C1/C(=C\c2ccc(OC(=O)c3ccccc3Cl)cc2)C(=O)N=C2SC(N3CCOCC3)=NN12	Nrf2 block inconclusive
CNC(CC(C)C)C(=O)NC1C(=O)NC(CC(N)=O)C(=O)NC2C(=O)NC3C(=O)NC(C(=O)NC(C(=O)O)c4cc(O)cc(O)c4-c4cc3ccc4O)C(O)c3ccc(c(Cl)c3)Oc3cc2cc(c3OC2OC(CO)C(O)C(O)C2OC2CC(C)(N)C(O)C(C)O2)Oc2ccc(cc2Cl)C1O (stereo unspecified)	Nrf2 block inconclusive (no result: GALK inhibitor)
CNC(=O)c1cccn(Cc2ccc(C(F)(F)F)cc2)c1=O	Nrf2 block inconclusive, Nrf2 ARE act inconclusive
O=C(c1ccc(Cl)cc1)c1cn(Cc2ccccc2)c2cc3c(cc2c1=O)OCCO3	Nrf2 block inconclusive (no result: GALK inhibitor)
COC(=O)C1=C(c2cccc(OCc3ccccc3)c2)C[C@@H]2CC[C@H]1N2C(=O)NCCCc1ccccc1	Nrf2 block 21µM (no result: GALK inhibitor)
Cc1oc(-c2ccc(Cl)cc2)nc1CS(=O)CC(=O)N1CCC2(CC1)OCCO2 (stereo unspecified)	TrxR1 inh 50µM (no result: A549 tox)
C=CCc1cc(OC)c2c(c1)OCO2	none (no result: GALK inhibitor)
O=C(OCC(=O)N1CCCCC1)c1cc(S(=O)(=O)N2CCOCC2)c(Cl)cc1Cl	Nrf2 block inconclusive (no result: GALK inhibitor)
Cn1cccc1/C=C1/C(=O)NC(=S)N(Cc2ccc(F)cc2)C1=O	A549 tox inconclusive, TrxR1 inh 45µM
CN1C2CCC1/C(=C/c1ccccn1)C(=O)/C2=C\c1ccccn1	Nrf2 block 5.8µM, A549 tox 7.3µM, TrxR1 inh inconclusive
CCOC(=O)c1c(/N=C/C2C(=O)NC(=S)NC2=O)sc(C)c1C	none (no result: Nrf2 block, TrxR1 substrate, A549 tox, Nrf2 ARE act, TrxR1 inh)
CN(C)C(=O)Oc1cccc([N+](C)(C)C)c1	Nrf2 block 6.5µM!
Cc1cc(N2CCCCC2)nc2ccc(NC(=O)CCC(=O)N3CCN(c4cccc(Cl)c4)CC3)cc12	Nrf2 block inconclusive (no result: GALK inhibitor)
COc1cc(/C=C2\C(=O)NC(=O)N(c3ccccc3)C2=O)cc(OC)c1OC	TrxR1 inh inconclusive
O=C(N/N=C/c1cc(Br)c(Br)s1)c1ccncc1	Nrf2 block 18µM
CCOC(=O)C1=C(C)c2ccccc2OC1(C(=O)OCC)c1ccccc1 (stereo unspecified)	Nrf2 block inconclusive, TrxR1 inh 45µM (no result: GALK inhibitor)
Cn1c(O)c(C(=N)COc2ccccc2)c(=O)n(C)c1=O	Nrf2 block inconclusive, A549 tox inconclusive
CN1C2CC(OC(=O)C(CO)c3ccccc3)CC1C1OC12 (stereo unspecified)	none (no result: GALK inhibitor)
Cc1ccccc1N1C(=O)NC(=O)/C(=C\c2cc(Br)c(N3CCOCC3)o2)C1=O	Nrf2 block 16µM, A549 tox 23µM, TrxR1 inh 22µM
CN(C)[C@@H]1C(=O)C(C(N)=O)=C(O)[C@@]2(O)C(=O)C3=C(O)c4c(O)ccc(Cl)c4[C@@](C)(O)C3C[C@@H]12 (stereo partly specified)	Nrf2 block 23µM, A549 tox inconclusive, TrxR1 inh inconclusive (no result: GALK inhibitor)
CCOc1ccc(CCNC(=O)c2ccc(CS(=O)(=O)c3ccccc3C)o2)cc1OCC	Nrf2 block inconclusive (no result: GALK inhibitor)
COC1=CC(=O)[C@]2(C=C1OC)OC[C@@H]1Oc3c(ccc4c3C=CC(C)(C)O4)C(=O)[C@@H]12	Nrf2 block 0.65µM (no result: GALK inhibitor)
C[C@]12CCC3C(CCC4=CC(O)CC[C@@]43/C=N/O)C1(O)CCC2C1=CC(=O)OC1 (stereo partly specified)	Nrf2 block inconclusive
Cc1ccsc1C(=O)C1CCCN(Cc2cnc(N3CCOCC3)s2)C1 (stereo unspecified)	Nrf2 block 18µM, A549 tox inconclusive
OCCCc1ccc(O)c(O)c1	TrxR1 inh 79µM
C[N+](C)(C)CC(=O)O	TrxR1 inh 27µM! (no result: GALK inhibitor)

Compound activity deposited in PubChem BioAssay by National Center for Advancing Translational Sciences (NCATS).
